High-throughput results from PubChem.
Giardia kill: Giardia lamblia killing; AID 540267; Giardia lamblia trophozoite viability; activity change, % at 7.66 µM, hits read low; 340,000 tested, 0.15% active; in the data active = activity change below about -80%; inconclusive = between about -30% and that limit;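 note: parasites exposed to compound for two days anaerobically before the ATP read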
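Each well holds 100 Giardia trophozoites and compound. After two days (48 hrs) at 37 deg C in anaerobic conditions, ATP is quantified by luminescence.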
TDP1 inh: TDP1 (human) enzyme inhibition. recombinant TDP1, AlphaScreen DNA substrate cleavage. Potency, µM (highest dose often 130 µM), inactives show at the highest dose activity change, negative = inhibition, usual class: inhibitors. 350,000 tested, 0.28% active. Q9NUW8; note: potency is the fitted concentration of half-maximal effect; nearly all actives have a fitted effect of over 40% in size
Target sequence (Q9NUW8 whole entry, looked up): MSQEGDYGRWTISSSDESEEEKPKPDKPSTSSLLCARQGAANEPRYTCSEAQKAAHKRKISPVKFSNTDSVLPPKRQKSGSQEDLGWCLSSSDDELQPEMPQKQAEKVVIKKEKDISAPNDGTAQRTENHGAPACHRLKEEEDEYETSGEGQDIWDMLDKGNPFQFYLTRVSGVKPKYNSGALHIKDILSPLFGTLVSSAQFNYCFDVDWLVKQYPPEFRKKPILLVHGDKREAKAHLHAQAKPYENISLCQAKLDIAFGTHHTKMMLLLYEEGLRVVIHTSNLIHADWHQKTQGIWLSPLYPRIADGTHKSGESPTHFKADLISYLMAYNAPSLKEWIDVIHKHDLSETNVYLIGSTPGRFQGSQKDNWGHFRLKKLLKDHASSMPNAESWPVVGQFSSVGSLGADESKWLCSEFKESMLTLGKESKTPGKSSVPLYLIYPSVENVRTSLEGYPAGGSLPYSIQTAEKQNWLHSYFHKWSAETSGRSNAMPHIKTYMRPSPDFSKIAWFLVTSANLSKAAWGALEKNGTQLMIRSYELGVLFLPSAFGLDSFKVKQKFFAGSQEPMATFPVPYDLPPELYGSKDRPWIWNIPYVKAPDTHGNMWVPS
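Tdp1 1 nM final; 15 min RT w/ cpd; substrate 15 nM, 5 min; beads 10 ug/ml, 10 min; AlphaScreen read. Neg ctrl: no enzyme.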
ELG1 DNA repair: ELG1-dependent DNA repair inhibition. AID 504467. 330,000 tested, 2.3% active. HEK293T ELG1-luciferase reporter, luminescence, 16 h; DNA damage induced by 5-fluorouridine. Potency, µM (top dose mostly 46.1 µM), for inactives: at the highest dose activity change, negative = inhibition, usual class: inhibitors; note: potency is the fitted concentration of half-maximal effect; nearly all actives have a fitted effect of over 55% in size
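Quantitative HTS, concentration-response format. 2,000 cells/well co-treated with 5-fluorouridine and compound, 16 hr in 5% CO2 at 37 °C; ONE-Glo luminescence read after 30 min.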
TDP1 cell noCPT: qHTS for Inhibitors of human tyrosyl-DNA phosphodiesterase 1 (TDP1): qHTS in cells in absence of CPT | 420,000 tested, 15% active | Potency, µM (series often up to 46.2 µM), without a hit: top-dose activity change, negative = growth inhibition, actives largely listed as inhibitors | AID 686978, 2013 | DT40 Tdp1-/- hTDP1 cells, no CPT, ATP luminescence, 48 h; note: potency is the fitted concentration of half-maximal effect; nearly all actives have a fitted effect of over 55% in size
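Seeded 400 DT40-hTDP1 cells/well (vehicle DMSO, no 20 nM CPT); pinned compounds; ≥48 hr at 37 °C; CellTiter-Glo luminescence as viability measure.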
TDP1 cell CPT: growth inhibition of DT40 Tdp1-/-;hTDP1 cells with camptothecin (screen for TDP1 inhibitors); 420,000 tested, 12% active; chicken DT40 Tdp1-/-;hTDP1 cells + 20 nM CPT, ATP luminescence, 48 h; AID 686979; Potency, µM (doses to about 46.2 µM), inactives show at the top dose activity change, negative = growth inhibition, actives largely listed as inhibitors; note: potency is the fitted concentration of half-maximal effect; nearly all actives have a fitted effect of over 55% in size
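Chicken DT40 Tdp1-/- cells complemented with human TDP1, 400 cells/well, exposed to compounds plus 20 nM camptothecin for at least 48 h at 37 C; viability read as ATP content by CellTiter-Glo luminescence.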
IL-1B inflam inh: inflammasome signaling inhibition, IL-1 beta readout; AID 743279; activity change, % at 57.5 µM; THP-1 LPS/ATP IL-1B secretion, AlphaLISA, 16 h; active compounds read low; 360,000 tested, 4.7% active; in the data active = activity change below about -50%; inconclusive = mostly about -30% to -49%
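THP-1 cells pretreated 1 hr with compounds (up to 57.5 uM final), then stimulated with LPS (250 ng/mL final) plus ATP (1.25 mM final); secreted IL-1B measured by AlphaLISA after 16 hr, decreased signal indicating inhibition.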
* hit, by the source's call; [ ] = dose if it differs, or a comment. Compounds with a hit are over-represented: about 19% of the library has one in this group of screens. Unless noted, calls come from the whole dose curve; as a rule, active = well fitted curve in the direction sought with a large enough effect; inconclusive = small, poorly fitted or top-dose-only effect, or another doubt; inactive = no such curve, though single readings can be large; an effect the other way counts as inactive or inconclusive. % is set by controls: 0 for no effect and ±100 for the full control effect.

What do the screens show for `Cn1c(O)c(N=NC(=O)c2cccc(S(=O)(=O)N3CCCCC3)c2)c2ccccc21`?
Giardia kill: 9; TDP1 inh: 8%; ELG1 DNA repair: 18µM*; TDP1 cell noCPT: inconclusive; TDP1 cell CPT: 16µM*; IL-1B inflam inh: -22

How did CCCCCCn1c2c(c(=N)c3c1CCC3)CCC2 do in these assays?
Giardia kill: 23; TDP1 inh: 7%; ELG1 DNA repair: inconclusive; TDP1 cell noCPT: 0.26µM*; TDP1 cell CPT: 0.41µM*; IL-1B inflam inh: inconclusive

Results for O=C(Nc1ccc2nc3n(c(=O)c2c1)CCCC3)c1cc([N+](=O)[O-])ccc1F ?
Giardia kill: 8; TDP1 inh: 6%; ELG1 DNA repair: inconclusive; TDP1 cell noCPT: 1.8µM*; TDP1 cell CPT: 2.1µM*; IL-1B inflam inh: -105*

Results for Cc1cc(OCC(=O)Nc2ccc(CN3CCOCC3)cc2)ccc1Cl ?
Giardia kill: 11; TDP1 inh: 2%; ELG1 DNA repair: -29%; TDP1 cell noCPT: inconclusive; TDP1 cell CPT: -74%; IL-1B inflam inh: -51*

How did CS(=O)(=O)N1CCC[C@@]2(CCN(C(=O)Nc3cccc(C#N)c3)C2)C1 do in these assays?
TDP1 cell noCPT: 3%; TDP1 cell CPT: 2%

What do the screens show for `CC(C)C[C@H](NC(=O)[C@H](Cc1ccccc1)n1c(=O)[nH]c2ccccc2c1=O)C(=O)N1CCC[C@H]1C(=O)O`?
Giardia kill: 7; ELG1 DNA repair: 5%; TDP1 cell noCPT: -1%; TDP1 cell CPT: 11%; IL-1B inflam inh: 13

What do the screens show for `O=C(c1cccc(Cl)c1)N1CCN(Cc2c[nH]c3ccccc23)CC1`?
Giardia kill: 20; TDP1 inh: 3%; ELG1 DNA repair: 10%; TDP1 cell noCPT: inconclusive; TDP1 cell CPT: -27%; IL-1B inflam inh: -5

Results for Cc1cc(NCCN(C)C)n2nc(-c3cccs3)cc2n1 ?
Giardia kill: -8; TDP1 inh: 5%; ELG1 DNA repair: 2%; TDP1 cell noCPT: -24%; TDP1 cell CPT: -8%; IL-1B inflam inh: -100*

Results for CC(C)=C1C2CCC1C(C(=O)Nc1sc(C)c(-c3ccc(C(C)C)cc3)c1C(N)=O)C2C(=O)O (configuration not stated) ?
Giardia kill: 2; TDP1 inh: 8%; ELG1 DNA repair: inconclusive; TDP1 cell noCPT: 16µM*; TDP1 cell CPT: 16µM*; IL-1B inflam inh: -28

What do the screens show for `C=CC[C@H](CC(=O)NCCO)C(=O)N[C@@H](C)COC(=O)[C@H](CC=C)CC(=O)OC(C)(C)C`?
Giardia kill: -13; TDP1 inh: -2%; ELG1 DNA repair: 3%; TDP1 cell noCPT: -8%; TDP1 cell CPT: 1%; IL-1B inflam inh: -16

What do the screens show for `CCc1nc2c(OCCn3cccc3)cccn2c1N(C=O)Cc1ccc(OC)cc1`?
TDP1 cell noCPT: inconclusive; TDP1 cell CPT: 21µM*; IL-1B inflam inh: -22

Results for Cc1ccc(Oc2nc3ccccn3c(=O)c2/C=C(\C#N)C(=O)Nc2c(C)n(C)n(-c3ccccc3)c2=O)c(C)c1 ?
Giardia kill: -3; TDP1 inh: 1%; ELG1 DNA repair: 8%; TDP1 cell noCPT: 13µM*; TDP1 cell CPT: inconclusive; IL-1B inflam inh: 0

Results for CCOC(=O)[C@H]1[C@H]2COc3ccccc3[C@@H]2N2C(=O)c3ccc(Cl)cc3NC(=O)[C@@]12C ?
Giardia kill: 18; TDP1 inh: 7%; ELG1 DNA repair: -3%; TDP1 cell noCPT: inconclusive; TDP1 cell CPT: inconclusive; IL-1B inflam inh: -67*

Results for CCOC(=O)[C@H]1[C@H]2COc3ccccc3[C@@H]2N2C(=O)c3cc(Br)ccc3NC(=O)[C@@]12C ?
Giardia kill: 22; TDP1 inh: 0%; ELG1 DNA repair: -19%; TDP1 cell noCPT: -3%; TDP1 cell CPT: -15%; IL-1B inflam inh: inconclusive

What do the screens show for `O=C(NC(=S)Nc1ccc(N2CCOCC2)cc1)c1ccc2c(c1)OCCO2`?
Giardia kill: 0; TDP1 inh: 8%; ELG1 DNA repair: inconclusive; TDP1 cell noCPT: 23µM*; TDP1 cell CPT: inconclusive; IL-1B inflam inh: -2

What do the screens show for `O=C(Nc1cccc(NC(=O)c2cccs2)c1)c1ccc([N+](=O)[O-])o1`?
Giardia kill: -89*; TDP1 inh: -2%; ELG1 DNA repair: 16µM*; TDP1 cell noCPT: 3.7µM*; TDP1 cell CPT: 3.3µM*; IL-1B inflam inh: -102*

How did Cc1cc(N2CCOCC2)nc2ccc(NC(=S)NC(C)C)cc12 do in these assays?
Giardia kill: 23; ELG1 DNA repair: 0%; TDP1 cell noCPT: inconclusive; TDP1 cell CPT: inconclusive; IL-1B inflam inh: 6

How did COCCNC(=O)c1ccc(-c2ccc(OC)cc2C)c2ccoc12 do in these assays?
TDP1 cell noCPT: inconclusive; TDP1 cell CPT: inconclusive; IL-1B inflam inh: -30

What do the screens show for `Cc1sc2c(c1C)c(=O)n(-c1ccc(Cl)cc1)c(=O)n2CC(=O)c1ccccc1`?
TDP1 inh: -3%; TDP1 cell noCPT: -16%; TDP1 cell CPT: -18%

What do the screens show for `Cn1c(=N)n(CC(=O)c2cccs2)c2ccccc21`?
Giardia kill: -6; TDP1 inh: 6%; ELG1 DNA repair: inconclusive; TDP1 cell noCPT: -22%; TDP1 cell CPT: inconclusive; IL-1B inflam inh: 6

What do the screens show for `Cc1cccc(NC(=O)C2CCN(S(=O)(=O)c3c(C)noc3/C=C/c3ccco3)CC2)c1C`?
TDP1 inh: 0%; TDP1 cell noCPT: -9%; TDP1 cell CPT: -16%

What do the screens show for `Cc1cccc(OCC(=O)N(Cc2sccc2C)C2CCS(=O)(=O)C2)c1` (configuration not stated)?
TDP1 inh: 9%; TDP1 cell noCPT: inconclusive; TDP1 cell CPT: 3%

Results for CCc1ccc(C(=O)c2cn(CC(=O)Nc3ccc4c(c3)OCO4)c3ccc(CC)cc3c2=O)cc1 ?
TDP1 inh: -1%; TDP1 cell noCPT: inconclusive; TDP1 cell CPT: -4%

What do the screens show for `CSCC[C@H](NC(=O)[C@H](CC(C)C)NC(=O)[C@@H]1CCCN1C(=O)[C@H](Cc1ccccc1)NC(=O)[C@H](Cc1ccccc1)NC(=O)[C@@H]1CCC(=O)N1)C(N)=O`?
TDP1 inh: 7%

How did CN(C)C(CNC(=O)c1cc(S(=O)(=O)N2CCOCC2)ccc1Cl)c1cccs1 (configuration not stated) do in these assays?
Giardia kill: -22; TDP1 cell noCPT: 21µM*; TDP1 cell CPT: inconclusive; IL-1B inflam inh: 29

What do the screens show for `CC(=O)Nc1ccc2c(c1)nc(CCNC(=O)c1ccco1)n2C`?
Giardia kill: -1; TDP1 inh: 7%; ELG1 DNA repair: 0%; TDP1 cell noCPT: 10%; TDP1 cell CPT: -4%; IL-1B inflam inh: -6
